Results published in PubChem BioAssay AID623870 (Broad Institute, 2012).
About 2,600 (0.67%) of roughly 390,000 compounds were called active. This is one part of a sample in which actives are shown more often than they occur.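 Rule for the calls: active = mean inhibition of replicates at least 50% and at least half of replicates each reaching 50%; inconclusive = half or more replicates reach 50% but mean below 50%; inactive = the rest.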

molecular target: Transforming acidic coiled-coil-containing protein 3 (Homo sapiens) (UniProt Q9Y6A5); assay: disruptors of ARNT/TACC3 protein interaction, primary screen, biochemical, AlphaScreen, single concentration (AID 623870); details: AlphaScreen His-ARNT PAS-B/GST-TACC3 binding, luminescence; at 9.99 µM; stronger effect = higher value; TACC3 fragment carries E629A point mutation;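 note: 0% = complete ARNT plus TACC3 wells and 100% = ARNT alone without TACC3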

Row | Compound | inhibition
1 | CCCN(C)C[C@@H]1Oc2cc(C#CCc3ccccc3)ccc2S(=O)(=O)N([C@H](C)CO)C[C@@H]1C | 1.97% (inactive)
2 | COc1c(O)ccc2c1CN1CCc3cc4c(cc3C1C2)OCO4 (configuration not stated) | 59.9% (active)
3 | CC1(c2ccc(Cl)cc2Cl)NC(=O)N(CC(=O)Nc2cccnc2Cl)C1=O (configuration not stated) | 0.909% (inactive)
4 | CC(C)NC(=O)N1[C@@H]2c3ccc(-c4ccc(F)cc4)c(=O)n3C[C@@H]2[C@@H](CO)[C@@H]1C(=O)N1CCOCC1 | 17.2% (inactive)
5 | COc1ccc(S(=O)(=O)N(C)C[C@H]2OCCCC[C@H](C)Oc3ccc(NC(=O)CCC(F)(F)F)cc3C(=O)N([C@@H](C)CO)C[C@@H]2C)cc1 | 1.97% (inactive)
6 | C[C@H](CO)N1C[C@H](C)[C@@H](CN(C)CC2CCCCC2)Oc2ccc(NS(=O)(=O)c3cccs3)cc2CC1=O | 8.01% (inactive)
7 | O=C(NC[C@@H]1[C@@H](c2ccccc2)[C@@H](CO)N1Cc1ccccn1)C1CCC1 | 23.8% (active)
8 | CCOC(=O)C1=C(O)/C(=C/c2cc(C)n(-c3ccccc3)c2C)N=C1C | 27.3% (active)
9 | Cc1nnc(N/N=C/c2ccccn2)[nH]c1=O | 61.4% (active)
10 | Cc1ccc(-c2ccc(/C=C(\C#N)C(N)=S)o2)c([N+](=O)[O-])c1 | 1.03% (inactive)
11 | O=C(COC(=O)CCCN1C(=O)c2cccc3cccc(c23)C1=O)NC1CCS(=O)(=O)C1 (configuration not stated) | 7.07% (inactive)
12 | CCCN1[C@@H]2c3ccc(-c4ccccc4OC)c(=O)n3C[C@H]1[C@H](CO)[C@H]2C(=O)NCc1ccccn1 | -0.436% (inactive)
13 | Oc1cccc(/C=N/Nc2ccc(Cl)nn2)c1O | 53.7% (active)
14 | C[C@@H]1CN([C@H](C)CO)S(=O)(=O)c2ccc(-c3ccncc3)cc2O[C@@H]1CN(C)C(=O)CN(C)C | 12% (inactive)
15 | CCS(=O)(=O)N1CCCCN2[C@@H](CO)[C@@H](c3ccc(-c4ccccc4)cc3)[C@@H]2C1 | -0.151% (inactive)
16 | CCN(C[C@H]1[C@H](c2ccc(-c3ccccc3)cc2)[C@H](CO)N1CC1CC1)C(C)=O | 2.62% (inactive)
17 | O=C(C[C@@H]1CC[C@@H]2[C@H](COC[C@@H](O)CN2Cc2ccccc2)O1)NCCc1ccccc1 | 0.273% (inactive)
18 | CC(NC(=O)c1ccco1)C(=O)Nc1nc(-c2ccccn2)cs1 (configuration not stated) | 65.4% (active)
19 | CCCN(C)C[C@H]1Oc2ncc(-c3cccnc3)cc2C(=O)N([C@@H](C)CO)C[C@@H]1C | -0.744% (inactive)
20 | C[C@@H]1CN([C@@H](C)CO)C(=O)c2cc(C#CC3CCCCC3)cnc2O[C@H]1CN(C)S(=O)(=O)c1ccccc1 | 10.2% (inactive)
21 | O=[N+]([O-])c1cc(Cl)cc(/C=N/NC(=S)Nc2cc(S(=O)(=O)N3CCOCC3)ccc2Cl)c1O | 41.4% (inactive)
22 | COc1ccccc1C(=O)Oc1ccc(N2C(=O)CCC2=O)cc1 | -4.25% (inactive)
23 | Nc1nnnn1/N=C/c1cccs1 | 3.88% (inactive)
24 | COCC#Cc1ccc2c(c1)O[C@@H](CN(C)Cc1ccccn1)[C@@H](C)CN([C@@H](C)CO)S2(=O)=O | -0.755% (inactive)

Row | Compound | inhibition
25 | CCC(=O)N[C@H]1CC[C@H](CCn2cc(-c3cccc(OC)c3)nn2)O[C@H]1CO | -6.96% (inactive)
26 | O=C(O)c1ccc2c3c(cccc13)C(=O)N(OS(=O)(=O)c1ccccc1)C2=O | 67.5% (active)
27 | COc1ccc(C(=O)Nc2ccc3c(c2)C(=O)N(C)C[C@@H](OC)[C@H](C)CN(C(C)=O)[C@@H](C)CO3)cc1 | -6.1% (inactive)
28 | C/C=C/c1cnc2c(c1)C(=O)N([C@H](C)CO)C[C@H](C)[C@@H](CN(C)S(=O)(=O)c1ccccc1F)O2 | -4.04% (inactive)
29 | CN1C(=O)c2cc(NC(=O)c3cnccn3)ccc2OC[C@@H]2O[C@H](CC(=O)NC3CCC3)CC[C@@H]21 | -9.79% (inactive)
30 | Cc1cc(S(=O)(=O)NCc2ccccn2)c(Cl)cc1Cl | -1.4% (inactive)
31 | C#CCOCCOCCOCCNc1nc(N2CCN(C(=O)[C@H](CCCCN)n3cc([C@@H](N)C(C)CC)nn3)CC2)nc(N2CCN(C(=O)[C@H](Cc3ccc(O)cc3)n3cc([C@@H](N)C(C)CC)nn3)CC2)n1 (some centres not stated) | 45.7% (active)
32 | COc1ccc(NC(=O)N2C[C@H](O)COC[C@H]3O[C@@H](CC(=O)N4CCN(C)CC4)CC[C@@H]32)cc1 | 0.747% (inactive)
33 | C[C@H]1CN([C@@H](C)CO)C(=O)c2cc(-c3ccccc3F)cnc2O[C@@H]1CN(C)C | 6.21% (inactive)
34 | C[C@H](CO)N1C[C@H](C)[C@H](CN(C)C(=O)c2cnccn2)Oc2cc(C3=CCCC3)ccc2S1(=O)=O | 1.21% (inactive)
35 | O=C(COc1cccnc1[N+](=O)[O-])Nc1ccc(Cl)cc1F | -2.26% (inactive)
36 | C[C@@H]1CN([C@@H](C)CO)C(=O)Cc2cc(NC(=O)Nc3ccc(F)cc3)ccc2O[C@@H]1CN(C)S(=O)(=O)c1ccccc1 | 2.95% (inactive)
37 | C/C=C/c1cnc2c(c1)C(=O)N([C@@H](C)CO)C[C@@H](C)[C@H](CN(C)Cc1ccccc1)O2 | -2.09% (inactive)
38 | COc1ccc(S(=O)(=O)N[C@@H]2CC[C@@H](CC(=O)NCCc3ccccc3)O[C@@H]2CO)cc1 | -3.62% (inactive)
39 | CO[C@@H]1CN(C)C(=O)c2cc(NC(=O)Nc3cc(F)ccc3F)ccc2OC[C@@H](C)N(C)C[C@H]1C | 11.6% (inactive)
40 | COc1ccc(CNC(=O)C[C@H]2C[C@@H]3c4cc(NC(=O)NC5CCCC5)ccc4O[C@@H]3[C@H](CO)O2)cc1 | -2.96% (inactive)
41 | C[C@@H]1CN([C@@H](C)CO)C(=O)c2cc(NC(=O)CCCN(C)C)ccc2O[C@@H](C)CCCCO[C@H]1CN(C)C(=O)Nc1cccc2ccccc12 | 39.5% (active)
42 | O=C(N[C@H]1CC[C@H](CCNS(=O)(=O)c2ccc(F)cc2)O[C@H]1CO)c1cccc(F)c1 | 3.52% (inactive)
43 | CC1=C(C(=O)OC2CCCCC2)C(c2cccnc2)n2ncnc2N1 (configuration not stated) | -3.41% (inactive)
44 | C[C@H]1CN([C@@H](C)CO)C(=O)c2cc(C3=CCCCC3)cnc2O[C@H]1CN(C)Cc1ccncc1 | -9.48% (inactive)
45 | CO[C@@H]1CC[C@@H]2CCOc3ccc(C#N)cc3C(=O)N(C)C[C@@H](C)C(=O)N(C)C[C@@H]1O2 | -7.05% (inactive)
46 | Cc1noc(C)c1NC(=O)Nc1ccc2c(c1)CC(=O)N([C@@H](C)CO)C[C@@H](C)[C@@H](CN(C)Cc1ccc(Cl)c(Cl)c1)O2 | -1.62% (inactive)
47 | CN(c1ccccc1)S(=O)(=O)c1ccc(C(=O)N2CCN(c3ccccc3Cl)CC2)cc1 | -20.3% (inactive)
